# Bioassay records deposited in PubChem BioAssay by several laboratories.
# PAX8 reporter: inhibitors of PAX8-driven TPO luciferase reporter, primary screen, RMG-I cells, single concentration; SteadyGlo, 24 h; inhibition, % at 12.6 µM; 360,000 tested, 1.2% active;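 active = mean replicate inhibition at least 60% with every replicate also reaching 60%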;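 note: luciferase light reporting Pax8 driven TPO promoter activity; plate controls were median of neutral control wells for no effect and mitoxantrone controls for full effect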
# EBV LMP1 NFkB: EBV LMP1-driven NF-kappaB luciferase reporter inhibitors, primary screen, cell-based, luminescence, single point; LMP1-induced NF-kappaB luciferase reporter cells; inhibition, % at 12.5 µM; 350,000 tested, 0.69% active; AID 504558, 2011; in the data active = inhibition above about 41%;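 note: 0% = neutral control wells and 100% = reference inhibitor control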
# TWEAK Fn14 block: inhibitors of TWEAK-Fn14 signaling, primary screen, luciferase reporter cells, uHTS; TWEAK-stimulated Fn14 reporter cells, luciferase luminescence, 8 h; inhibition, % at 10 µM; 360,000 tested, 2% active; in the data active = inhibition above about 50%
# EWS-Fli inh: EWS/Fli-driven NR0B1 reporter inhibitors, primary screen, A673 cells, NR0B1 luciferase, luminescence, MLPCN library; 350,000 tested, 0.67% active; viability-normalised; inhibition, % at 12.6 µM;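 active = mean inhibition of at least 50% after viability correction, with every replicate also passing that limit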;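 note: firefly luciferase signal divided by Alamar Blue viability fluorescence both relative to DMSO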
# TROY signal inh: inhibitors of TROY-driven NF-kB signaling, primary screen, Q293 LMP1-TROYcd cells, NF-kB luciferase, uHTS; inhibition, % at 10 µM; Q293 LMP1-TROYcd NF-kB luciferase reporter, 4 h; 360,000 tested, 0.98% active;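 active = compounds whose plate-normalised and pattern-corrected inhibition of the luciferase reporter signal at the single screening dose is 50% or more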
# LGR2 antag: inhibitors of bursicon-induced LGR2 CRE-luciferase signal, primary screen, cell-based, HEK293, CRE-luciferase reporter, bursicon stimulation; bursicon-stimulated, 4 h; inhibition, % at 9.99 µM; 380,000 tested, 0.35% active; AID 720647, 2013;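 active = drop in luminescence signal, shown as inhibition above about 50% in the replicate tests, limit read from the data, passing the limit was not always enough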;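 note: agonist challenge used bursicon conditioned medium at about half maximal strength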
# * hit, by the source's call; ? = inconclusive; . = not tested or not shown; ! = not active in a repeat. A selection: hits, their analogues and other compounds. The true share with any hit is near 3.1%.
SMILES,PAX8 reporter,EBV LMP1 NFkB,TWEAK Fn14 block,EWS-Fli inh,TROY signal inh,LGR2 antag
CC=Cc1ccc2n(c1=O)C[C@H]1[C@H](CO)[C@@H](C(=O)NC3CCC3)N(CC)[C@@H]21 (mixture of isomers),86.9*,.,.,4.8,.,-2.2
Cc1noc(C)c1NC(=O)N(C)C[C@@H]1Oc2ccc(NC(=O)CCC(F)(F)F)cc2C(=O)N([C@H](C)CO)C[C@@H]1C,-12.3,.,.,.,.,-1.0
CCOC(=O)N1CCN(C(=O)CSCC(=O)Nc2nc(-c3ccccc3)cs2)CC1,.,10.2,25.8,.,6.7,2.1
COCCNc1nc(Nc2ccccc2Cl)c2sccc2n1,22.6,.,20.8,22.2,3.8,-10.7
C[C@@H]1CN([C@H](C)CO)S(=O)(=O)c2ccc(C#C[C@@H](C)O)cc2O[C@@H]1CN(C)Cc1ccccc1,.,.,.,-3.6,.,10.8
C[C@@H]1CN([C@@H](C)CO)C(=O)c2cccc(NC(=O)Nc3ccc4c(c3)OCO4)c2O[C@H]1CN(C)CC1CC1,.,.,.,-25.4,.,0.5
Cc1occc1C(=O)N/N=C/c1ccc2c(c1)OCO2,-57.0,17.8,63.9*,-32.2,4.6,-2.4
COc1ccccc1NC(=O)Nc1nc(CC(=O)N2CCN(c3ccc(F)cc3)CC2)cs1,25.9,-1.7,50.9*,3.2,39.9,9.3
Cc1ccc(CNc2nc3ccccc3s2)s1,.,24.7,80.0*,.,41.0,.
Cc1[nH]c2ccccc2c1CC#N,6.5,4.2,-16.7,-1.9,5.1,1.2
CN1[C@@H]2c3ccc(-c4cccc(F)c4)c(=O)n3C[C@@H]2[C@@H](CO)[C@@H]1C(=O)NC1CCCCC1,.,.,.,0.0,.,9.6
C[C@@H]1CN([C@@H](C)CO)C(=O)Cc2cc(NC(=O)Cc3ccccc3)ccc2O[C@H]1CN(C)S(=O)(=O)c1cn(C)cn1,-19.7,.,.,2.8,.,14.1
Cc1cccc(-c2nnc(-c3ccc4ccccc4c3)o2)c1,-196.4,8.2,55.4*,-21.2,22.6,52.4*
CO[C@H]1CN(C)C(=O)c2ccc(NC(=O)NC(C)C)cc2OC[C@@H](C)N(CC2CC2)C[C@@H]1C,7.9,.,.,6.5,.,6.4
O=C(O)CCCCNCc1ccccc1,.,3.5,11.3,.,10.7,.
COc1ccc(C#Cc2ccc3c(c2)[C@]2(C(=O)N3)[C@H](c3ccc(OCCO)cc3)N3[C@H](c4ccccc4)[C@H](c4ccccc4)OC(=O)[C@H]3[C@@H]2C(N)=O)cc1,72.8*,.,.,12.9,.,.
CCN1CCN(CC(=O)Nc2sc3c(c2C#N)CCC(C)C3)CC1 (stereo not drawn),.,-11.7,77.8*,.,.,6.0
Cc1ccc(C(=O)Oc2cc(N)n(S(=O)(=O)c3ccc(F)cc3)n2)cc1,-11.9,-1.8,78.7*,5.1,44.3,1.9
C[C@H](CO)N1C[C@H](C)[C@H](CN(C)S(=O)(=O)c2ccc(Cl)cc2)OCCCC[C@H](C)Oc2ccc(NC(=O)Nc3ccc4c(c3)OCO4)cc2C1=O,40.1,.,.,-5.1,.,-1.0
CC(=O)c1cccc(NC(=O)c2cc(-c3ccco3)nc3ccccc23)c1,-3.4,4.2,65.5*,-2.8,19.4,11.8
CO[C@H]1CN(C)C(=O)c2ccc(NC(=O)CC(F)(F)F)cc2OC[C@H](C)N(S(=O)(=O)c2cn(C)cn2)C[C@H]1C,-1.6,.,.,1.1,.,6.8
O=[N+]([O-])c1cc(S(=O)(=O)NCCN2CCOCC2)ccc1Sc1nnnn1-c1ccccc1,58.9,-11.5,89.2*,13.1,21.6,.
Cn1cccc1C(=O)OCC(=O)Nc1ccc2c(c1)OCCO2,-83.3,38.4,70.7*,-37.4,8.7,?
CC1CCC(C(C)C)C(OC(=O)Cn2c(-c3ccc(Br)cc3)[n+](C)c3ccccc32)C1 (stereo not drawn),100.4*,-0.7,55.9*!,21.0,38.9,77.8*
Cc1cc(C(=O)Nc2nc(C)c(C(=O)N(C)C)s2)ccc1[N+](=O)[O-],-30.7,0.9,53.5*,0.1,61.8*,1.4
SMILES,PAX8 reporter,EBV LMP1 NFkB,TWEAK Fn14 block,EWS-Fli inh,TROY signal inh,LGR2 antag
CCC(=O)N(C)C[C@@H]1Oc2cc(-c3cccc(F)c3)ccc2S(=O)(=O)N([C@H](C)CO)C[C@H]1C,.,.,.,0.8,.,25.1
Cc1ccc(NC(=O)c2cc(S(=O)(=O)NCCC3=CCCCC3)ccc2F)cc1,64.1*,-9.9,57.4*,14.8,34.9,25.6
Cc1ccc(-c2nnc(NCc3nc4ccccc4[nH]3)c3ccccc23)cc1S(=O)(=O)N1CCOCC1,.,1.7,65.9*,.,4.9,.
CC(=O)N[C@H](Cc1c[nH]c2ccccc12)C(=O)O,2.9,2.7,-7.4,1.6,9.5,7.5
C=CCn1c(C)cc(C(=O)CN2C(=O)c3ccccc3S2(=O)=O)c1C,.,86.8*,104.4*,.,87.9*,.
CC1CN(CCCCSc2ccc(Cl)cc2)CC(C)O1 (stereo not drawn),13.2,-7.6,89.6*,2.7,-11.9,-14.1
C[n+]1ccc(/C=N/Nc2nc(Cl)c(C#N)c(Cl)c2Cl)cc1,63.1*,-10.9,11.0,-17.0,1.0,6.0
COc1ccccc1NC(=O)C1=C(C)NC(SCC(=O)c2ccccc2)=C(C#N)C1c1ccco1 (stereo not drawn),.,-0.7,55.9*,.,32.7,.
CC1=NN(S(=O)(=O)c2ccc(Cl)cc2Cl)C(=O)c2ccccc2O1,7.1,-5.0,68.1*,-6.3,0.5,4.3
CCOC(=O)CSC1=C(C#N)C(c2ccc(Cl)cc2)CC(=O)N1 (stereo not drawn),-7.0,-3.3,10.9,-16.8,-30.5,-32.4
CN(C)c1cc[n+](CCC(=O)Nc2cccc([N+](=O)[O-])c2N)cc1,.,-4.8,17.8,.,4.5,2.6
COc1ccc([Si](C)(C)[C@H]2[C@H](CCO)O[C@@]3(C(=O)N(Cc4ccc(NC(C)=O)cc4)c4ccccc43)[C@@H]2C)cc1,111.3*,.,.,-20.4,.,.
CCOC(=O)c1c2c(n(-c3ccc(OC)cc3)c1C)C(=O)C(=O)c1ccccc1-2,.,86.5*,107.3*,.,60.6*,.
Cc1ccccc1CC(=O)NC1CCCCCC1,-12.8,-2.3,87.2*,-2.1,-20.7,-1.3
CO[C@H]1CN(C)C(=O)c2cc(NC(=O)C3CC3)ccc2OC[C@@H](C)N(C(=O)c2cnccn2)C[C@H]1C,-7.5,.,.,-2.9,.,0.1
COc1ccc2c3c([nH]c2c1)[C@H](CO)N(C(=O)NC1CCCC1)CC31CN(S(C)(=O)=O)C1,.,.,.,6.7,.,2.0
COc1cc(/C=N/O)ccc1OCc1ccc(Cl)cc1,-214.1,.,.,-47.4,.,.
O=C(NC[C@@H]1CC[C@H]2[C@H](CN2Cc2ccc(Oc3ccccc3)cc2)O1)C1CCOCC1,-17.1,.,.,4.6,.,.
